The list is not random: actives were taken first. Their share in the collection is about 2.8%.
PI4K2A inh = inhibitors of human PI4K2A | AID 1346378 | activity change, negative = inhibition, % at 76.9 µM | 420,000 tested, 0.13% active | purified PI4K2A, ADP-Glo luminescence, 1 h; stronger effect = lower value | Q9BTU6; in the data active = activity change below about -50%; inconclusive = mostly about -30% to -49%;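 also: -100% = wells without enzyme as full effect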
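ADP-Glo luminescence measured ADP generated by PI4K2A enzyme (4 ug/mL before mixing) with 1.2 mM PI substrate (pre-mix) and 300 microM ATP (pre-mix). Tris pH7.5 buffer with MgCl2, Triton X-100; 1 h reaction at ambient temperature.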
D3 ag = D3 dopamine receptor (human) agonism | P35462 | max activation, % | D3R DiscoveRx beta-arrestin cells, luminescence, 90 min | 410,000 tested, 0.58% active; in the data active = max activation above about 30%; also: 0% is about no effect
Target sequence (P35462 whole entry, looked up): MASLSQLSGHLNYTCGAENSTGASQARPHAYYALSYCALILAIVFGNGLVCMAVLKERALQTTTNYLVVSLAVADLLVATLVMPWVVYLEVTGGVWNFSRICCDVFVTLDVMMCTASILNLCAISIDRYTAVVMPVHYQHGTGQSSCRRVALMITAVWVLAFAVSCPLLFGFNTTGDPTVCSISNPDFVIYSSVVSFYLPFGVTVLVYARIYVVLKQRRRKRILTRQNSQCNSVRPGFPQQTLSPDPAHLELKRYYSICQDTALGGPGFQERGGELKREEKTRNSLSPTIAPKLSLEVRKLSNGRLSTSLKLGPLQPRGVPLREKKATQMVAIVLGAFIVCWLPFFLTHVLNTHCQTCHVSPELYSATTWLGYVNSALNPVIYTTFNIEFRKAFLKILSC
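Agonist-mode cell screen: cells plated at 1500/well and incubated overnight at 37 °C, then exposed to library compounds for 90 min at 37 °C. Detection reagent was added for 30–60 min at room temperature, and luminescence was read.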
pAkt inh = blocks phosphorylation of Akt | Neuro2A IGF-stimulated pAkt S473 HTRF, 20 min; stronger effect = lower value | activity change, % for hits at 50 µM | 360,000 tested, 0.32% active | AID 651550; in the data active = activity change below about -80%; inconclusive = mostly about -51% to -80%; also: % is scaled to controls: 0 for no effect and ±100 for the full control effect
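Single-point screen (50 µM final compound) in Neuro2A cells stimulated 20 min with 6 nM IGF at 37 deg C. After lysis, Ser473-phosphorylated Akt read by HTRF (ex 330 nm, em 615/665 nm) as the 665/615 ratio.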
D3 antag = antagonists of human D3 dopamine receptor | max response, negative = inhibition, % | 360,000 tested, 2.5% active | D3R cells, DiscoveRx beta-arrestin luminescence, antagonist mode; stronger effect = lower value | AID 652054 | P35462; in the data active = max response below about -50%; inconclusive = no clear call, values can overlap the other calls; also: % is scaled to controls: 0 for no effect and ±100 for the full control effect
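Cells plated overnight at 1500 cells/well, then exposed to library compounds with dopamine controls for 90 minutes at 37 degrees C. DiscoveRx reagent added for 30–60 minutes at room temperature; luminescence read, quantitative HTS format.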
RGS4 inhibitor = blocks human RGS4-accelerated GTP hydrolysis. Transcreener GDP fluorescence polarization, RGS4-accelerated GTP hydrolysis. AID 504845. Potency, µM (doses to about 114 µM), for the others: at the highest dose activity change, negative = inhibition, usual class: inhibitors. 390,000 tested, 0.039% active; active = well fitted inhibition curve with a large enough effect; inconclusive = small, poorly fitted or top-dose-only effect; inactive = no such curve, though single readings can be large or run the other way; also: potency is read from the fitted curve at half-maximal effect; % is scaled to controls: 0 for no effect and ±100 for the full control effect; nearly all actives have a fitted effect of over 75% in size
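MLSMR compounds (23 nl, pin-transferred) preincubated 10 min at room temperature with a 500nM (2x) first reagent, then RGS4 at 900nM (2x) plus Transcreener GDP mix added; fluorescence polarization (620/688 nm) read before and after 90 min at 30 °C.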
LDHA block = LDHA (human) enzyme inhibition. P00338. purified LDHA, NADH/diaphorase-resazurin fluorescence; stronger effect = lower value. activity change, % (values are at about 110 or 230 µM). 480,000 tested, 0.15% active; in the data active = activity change below about -30%; inconclusive = mostly about -25% to -30%;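 also: plate controls were DMSO wells for no effect and wells without enzyme for full effect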
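Remaining NADH was detected by diaphorase (0.133 mg/mL) converting 37 µM resazurin to fluorescent resorufin, read at 0 and 20 minutes. The preceding 5-minute room-temperature reaction used 2 nM LDHA, 0.2 mM sodium pyruvate and 0.06 mM NADH at pH 7.4.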
Starred values were filed as active, the others as inactive; i = inactive; ? = inconclusive; / = no result given.

SMILES | PI4K2A inh | D3 ag | pAkt inh | D3 antag | RGS4 inhibitor | LDHA block
CSc1nnc(C2CCCN2)n1C (configuration not stated) | -2 | -4 | i | -54* | -7% | 3
CC1CCCCN1CCCNC(=O)c1nn(C)c2c1CSc1ccccc1-2 (configuration not stated) | -4 | -25 | i | ? | -4% | -5
COc1ccc(S(=O)(=O)Nc2ccc3oc4ncccc4c(=O)c3c2)cc1OC | 3 | -5 | i | 0 | 8% | -9
CCN(C1CCCCC1)S(=O)(=O)c1ccc(S(=O)(=O)N2CCN(CCC#N)CC2)cc1 | 0 | -3 | i | -53* | 1% | 2
CC(=O)c1cccc(CN2CCN(C3CCCCC3)C(CCO)C2)c1 (configuration not stated) | 5 | -7 | i | -54* | 3% | -6
O=Cc1cccc(Oc2ncccn2)c1 | 4 | 2 | i | 1 | -11% | -2
CCC(C)C(=O)Nc1nc(-c2c(C)[nH]c3ccccc23)cs1 (configuration not stated) | / | / | / | / | / | 8
CCCN1CCc2c(sc(NC(=O)Cc3ccc(F)cc3)c2C(N)=O)C1 | -8 | -19 | i | -59* | 21% | -6
COc1ccc(Cc2nnc(NCCO)[nH]c2=O)cc1 | 2 | 33* | i | 6 | 4% | -1
C[C@H](CO)N1C[C@H](C)[C@@H](CN(C)C(=O)Nc2ccc3c(c2)OCO3)Oc2c(NC(=O)Nc3ccc(C(F)(F)F)cc3)cccc2C1=O | 2 | 32* | i | 94 | 1% | 11
COc1ccc(OC)c2c1C(=O)C(Cl)=C(Cl)C2=O | -5 | -23 | i | -126* | -149% | 21
O=c1[nH]c(=O)n(CC2CCCO2)c2nccc(-c3ccccc3)c12 (configuration not stated) | / | / | / | / | / | -4
Cc1cc(C)c(C(=O)COC(=O)c2ccc(-c3ccccc3)cc2)c(C)c1 | / | / | / | / | / | -5
CCCC(=O)c1c[nH]c(C(=O)NCc2cccnc2)c1 | 0 | -12 | i | -88* | -2% | -7
COc1cc(OC)cc(C(=O)NCCCN2CCOCC2)c1 | 2 | 4 | -120%* | 4 | 24% | -7
CCc1ccc(C(C)NC(=O)Cn2cnc(C#N)n2)cc1 (configuration not stated) | / | / | / | / | / | -1
CCC(C)c1ccc2oc(-c3cccc(NC(=O)c4cccnc4)c3)nc2c1 (configuration not stated) | / | / | / | / | / | 1
O=S(=O)(Nc1cccc2cccnc12)c1ccc(S(=O)(=O)N2CCCC2)cc1 | -1 | -42 | i | -72* | 2% | 8
N#Cc1c(NC(=O)c2ccn(C(F)F)n2)sc2c1CCCC2 | / | / | / | / | / | 1
CCO[C@@H]1OC(C(=O)N2CCN(Cc3ccc4c(c3)OCO4)CC2)=C[C@H](c2ccc(C(F)(F)F)cc2)[C@H]1CCCO | -3 | 10 | i | -23 | -17% | 1
COc1cc2c(-c3ccccc3O)nc3c(c(C)nn3-c3ccccc3)c2cc1OC | -1 | 8 | i | 51 | -2% | 1
CCc1nc(SCC(=O)c2ccccc2)c2c(=O)n(C)c(=O)n(C)c2n1 | -1 | 8 | i | 23 | -8% | -6
N#C/C(=N\Nc1cccc(Cl)c1)C(=O)c1ccccc1 | 3 | 7 | i | -86* | 0% | 2
Nc1ccccc1N1CCN(C(=O)c2ccccc2)CC1 | 5 | 6 | -103%* | -11 | -4% | -2
COc1ccc(/C=C(\C#N)C(=O)NCC2CCCO2)cc1OC (configuration not stated) | 8 | -1 | i | 13 | -10% | -4

Source: PubChem
